Source: PubChem BioAssay AID1159580 (chemical genetic matrix, 2015)
The campaign covered roughly 5,500 compounds. About 2,000 (36%) were called active. Not shown: some 18% with an inconclusive outcome. Rule as the data show it: active = normalized growth mostly below about 0.91 (no sharp cut-off); inconclusive = no clear call, values can overlap the other calls; inactive = mostly above about 0.92. This is one part of the list.

Test: chemical genetic growth profiling, strain panel (AID 1159580);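 also: tested at 20 µM; growth read once vehicle control cultures reached saturation at 30 °C; 1 = growth at the plate median or of vehicle wells; lower values mean less growth of the strain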
Conditions: growth OD

Measured: normalized growth

COC1=C(OC)C(=O)C(C/C=C(\C)CC/C=C(\C)CC/C=C(\C)CC/C=C(/C)CC/C=C(\C)CC/C=C(\C)CC/C=C(\C)CC/C=C(\C)CC/C=C(\C)CCC=C(C)C)=C(C)C1=O
inactive: S. cerevisiae deletion strains, locus YJR043C, strain POL32, active compounds read low 1.03 | S. cerevisiae deletion strains, locus YJR066W, strain TOR1, active compounds read low 0.982 | S. cerevisiae deletion strains, locus YKL009W, strain mrt4, active compounds read low 1.07 | S. cerevisiae deletion strains, locus YKL068W, active compounds read low 0.99 | S. cerevisiae deletion strains, locus YKL085W, strain MDH1 (second series), active compounds read low 1 | S. cerevisiae deletion strains, locus YKL085W, strain MDH1, active compounds read low 1 | S. cerevisiae deletion strains, locus YKL160W, strain elf1, active compounds read low 0.988 | S. cerevisiae deletion strains, locus YKR001C, strain vps1, active compounds read low 0.999 | S. cerevisiae deletion strains, locus YKR026C, strain gcn3, active compounds read low 0.986 | S. cerevisiae deletion strains, locus YKR091W, strain srl3, active compounds read low 0.98 | S. cerevisiae deletion strains, locus YLL001W, strain dnm1, active compounds read low 0.974 | S. cerevisiae deletion strains, locus YLL026W, active compounds read low 1 | S. cerevisiae deletion strains, locus YLL041C, strain sdh2, active compounds read low 0.973 | S. cerevisiae deletion strains, locus YLR027C, strain aat2, active compounds read low 0.988 | S. cerevisiae deletion strains, locus YLR039C, strain RIC1, active compounds read low 1.04 | S. cerevisiae deletion strains, locus YLR058C, strain SHM2, active compounds read low 0.985 | S. cerevisiae deletion strains, locus YLR102C, strain apc9, active compounds read low 0.994 | S. cerevisiae deletion strains, locus YLR113W, strain HOG1, active compounds read low 0.986 | S. cerevisiae deletion strains, locus YLR221C, strain rsa3, active compounds read low 0.97 | S. cerevisiae deletion strains, locus YLR258W, strain gsy2, active compounds read low 0.982 | S. cerevisiae deletion strains, locus YLR262C, strain YPT6 (second series), active compounds read low 0.942 | S. cerevisiae deletion strains, locus YLR262C, strain YPT6, active compounds read low 0.972 | S. cerevisiae deletion strains, locus YLR268W, strain sec22, active compounds read low 1.03 | S. cerevisiae deletion strains, locus YLR320W, strain mms22, active compounds read low 0.991 | S. cerevisiae deletion strains, locus YLR330W, strain CHS5, active compounds read low 1.01 | S. cerevisiae deletion strains, locus YLR342W, strain FKS1 (second series), active compounds read low 1.1 | S. cerevisiae deletion strains, locus YLR342W, strain FKS1, active compounds read low 0.96 | S. cerevisiae deletion strains, locus YLR357W, strain rsc2, active compounds read low 0.987 | S. cerevisiae deletion strains, locus YLR370C, strain arc18, active compounds read low 0.953 | S. cerevisiae deletion strains, locus YLR371W, strain rom2, active compounds read low 0.99 | S. cerevisiae deletion strains, locus YLR384C, strain iki3, active compounds read low 0.988 | S. cerevisiae deletion strains, locus YLR418C, strain cdc73, active compounds read low 0.997 | S. cerevisiae deletion strains, locus YML016C, strain PPZ1, active compounds read low 1.01 | S. cerevisiae deletion strains, locus YML032C, strain rad52, active compounds read low 0.971 | S. cerevisiae deletion strains, locus YML120C, strain ndi1, active compounds read low 0.985 | S. cerevisiae deletion strains, locus YML124C, strain tub3, active compounds read low 0.99 | S. cerevisiae deletion strains, locus YMR058W, strain fet3, active compounds read low 0.977 | S. cerevisiae deletion strains, locus YMR078C, strain ctf18, active compounds read low 0.992 | S. cerevisiae deletion strains, locus YMR125W, strain sto1, active compounds read low 0.972 | S. cerevisiae deletion strains, locus YMR129W, active compounds read low 0.974 | S. cerevisiae deletion strains, locus YMR205C, strain PFK2, active compounds read low 1.01 | S. cerevisiae deletion strains, locus YMR223W, strain ubp8, active compounds read low 1.01 | S. cerevisiae deletion strains, locus YMR231W, strain pep5, active compounds read low 0.981 | S. cerevisiae deletion strains, locus YMR307W, strain GAS1, active compounds read low 1.13 | S. cerevisiae deletion strains, locus YNL067W, strain RPL9B, active compounds read low 0.995 | S. cerevisiae deletion strains, locus YNL071W, strain lat1, active compounds read low 0.965 | S. cerevisiae deletion strains, locus YNL183C, strain NPR1, active compounds read low 0.982 | S. cerevisiae deletion strains, locus YNL209W, strain ssb2, active compounds read low 0.971 | S. cerevisiae deletion strains, locus YNL233W, strain BNI4, active compounds read low 1 | S. cerevisiae deletion strains, locus YNL248C, strain rpa49, active compounds read low 0.974 | S. cerevisiae deletion strains, locus YNL250W, strain rad50, active compounds read low 0.985 | S. cerevisiae deletion strains, locus YNL271C, strain bni1, active compounds read low 1.02 | S. cerevisiae deletion strains, locus YNL298W, strain CLA4, active compounds read low 0.998 | S. cerevisiae deletion strains, locus YNL307C, strain MCK1, active compounds read low 0.995 | S. cerevisiae deletion strains, locus YNL322C, strain KRE1 (second series), active compounds read low 0.958 | S. cerevisiae deletion strains, locus YNL322C, strain KRE1, active compounds read low 0.994 | S. cerevisiae deletion strains, locus YNR049C, strain mso1, active compounds read low 0.971 | S. cerevisiae deletion strains, locus YNR052C, strain pop2, active compounds read low 1 | S. cerevisiae deletion strains, locus YOL012C, strain htz1 0.872 | S. cerevisiae deletion strains, locus YOL147C, strain pex11, active compounds read low 1 | S. cerevisiae deletion strains, locus YOR001W, strain rrp6, active compounds read low 0.932 | S. cerevisiae deletion strains, locus YOR061W, strain CKA2, active compounds read low 0.981 | S. cerevisiae deletion strains, locus YOR069W, strain VPS5, active compounds read low 1.01 | S. cerevisiae deletion strains, locus YOR070C, strain gyp1, active compounds read low 0.975 | S. cerevisiae deletion strains, locus YOR080W, strain dia2, active compounds read low 0.999 | S. cerevisiae deletion strains, locus YOR083W, strain WHI5, active compounds read low 0.998 | S. cerevisiae deletion strains, locus YOR106W, strain vam3, active compounds read low 0.973 | S. cerevisiae deletion strains, locus YOR136W, strain idh2, active compounds read low 0.998 | S. cerevisiae deletion strains, locus YOR144C, strain elg1, active compounds read low 0.987 | S. cerevisiae deletion strains, locus YOR184W, strain ser1, active compounds read low 1 | S. cerevisiae deletion strains, locus YOR231W, strain MKK1, active compounds read low 1.05 | S. cerevisiae deletion strains, locus YOR265W, strain rbl2, active compounds read low 0.99 | S. cerevisiae deletion strains, locus YOR270C, strain vph1, active compounds read low 0.967 | S. cerevisiae deletion strains, locus YOR290C, strain snf2, active compounds read low 0.992 | S. cerevisiae deletion strains, locus YOR316C, strain cot1, active compounds read low 0.994 | S. cerevisiae deletion strains, locus YPL051W, strain arl3, active compounds read low 1 | S. cerevisiae deletion strains, locus YPL055C, strain LGE1, active compounds read low 1.02 | S. cerevisiae deletion strains, locus YPL078C, strain atp4, active compounds read low 0.965 | S. cerevisiae deletion strains, locus YPL106C, strain sse1, active compounds read low 0.963 | S. cerevisiae deletion strains, locus YPL240C, strain hsp82, active compounds read low 0.982 | S. cerevisiae deletion strains, locus YPL241C, strain CIN2, active compounds read low 0.996 | S. cerevisiae deletion strains, locus YPL256C, strain CLN2, active compounds read low 1.04 | S. cerevisiae deletion strains, locus YPR119W, strain clb2, active compounds read low 0.981 | S. cerevisiae deletion strains, locus YPR141C, strain kar3, active compounds read low 0.981 | S. cerevisiae deletion strains, locus YPR163C, strain tif3, active compounds read low 0.992 | S. cerevisiae deletion strains, locus YPR167C, strain met16, active compounds read low 0.982 | S. cerevisiae deletion strains, strain wtn01, active compounds read low 1.02 | S. cerevisiae strains, strain wild type, active compounds read low 1.01
